Laboratory results as given in the supplement of paper PMC7866885, “A novel bicyclic 2,4-diaminopyrimidine inhibitor of Streptococcus suis dihydrofolate reductase” (PeerJ, 2021).
± gives the standard deviation.

Tested on: Streptococcus suis HE06
Assay: percent growth relative to DMSO control; higher = less growth inhibition
Conditions: 10 µM; incubation time 18 h
Description: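 CLSI broth microdilution: 5x10^4 CFU of Streptococcus suis (strain P1/7 or HE06) incubated with 10 µM Pathogen Box compound in cation-adjusted Mueller Hinton broth, 37 °C, 5% CO2, 18 h. Growth read as OD600 and expressed as percent of the DMSO-treated control (100%); mean ± SD of three independent experiments.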

In order of rising percent growth:
1. FC(F)(F)c1cc(NCCc2ccccc2)nc(-c2ccccn2)n1  1.92 ± 3.3%
2. COc1ccc(C2=NN(C3CCCCCC3)C(=O)C2(C)C)cc1OCCCCOc1ccc(-c2nn[nH]n2)cc1  2.58 ± 3.1%
3. Cn1c(=O)c2c(S(C)(=O)=O)snc2n(C)c1=O  40.1 ± 32%
4. Cn1ncc2c(N3CCOCC3)nc(NCCc3c[nH]c4ccccc34)nc21  76.5 ± 10%
5. O=C(Nc1cccnc1)c1c(O)c2cccc3c2n(c1=O)CC3  78.3 ± 3.7%
6. COc1cc(CN2CCC3(C=Cc4ccccc43)CC2)cc2c1OCO2  82 ± 16%
7. Nc1nccc2ccc(-c3ccc4nccn4c3)cc12  85.8 ± 25%
8. COC(=O)Nc1nc2cc(C(=O)c3ccccc3)ccc2[nH]1  86 ± 8.2%
9. Cc1ccc(Oc2ccc(NC(=O)CNc3ccccc3N3CCCC3=O)cc2)cc1  86.9 ± 11%
10. CC(C)(C)OC(=O)N1CCN(c2cc(-c3ccc(Oc4ccccc4)cc3)n[nH]2)CC1  89.6 ± 5.8%
11. COc1ccc2nc(C)cc(OCC(=O)Nc3ccccc3OC)c2c1  89.9 ± 9.3%
12. O=C(NCc1ccco1)N1CCN(Cc2ccc(Cl)s2)CC1  97.2 ± 4.8%
13. C[C@@H]1[C@H](O)[C@@H](C)/C=C/C=C/C=C/C=C/C=C/C=C/C=C/[C@H](O[C@@H]2O[C@H](C)[C@@H](O)[C@H](N)[C@@H]2O)C[C@@H]2O[C@](O)(C[C@@H](O)C[C@@H](O)[C@H](O)CC[C@@H](O)C[C@@H](O)CC(=O)O[C@H]1C)C[C@H](O)[C@H]2C(=O)O  97.2 ± 8.6%
14. Clc1cccc(CO[C@H]2CCc3ccccc3[C@@H]2n2ccnn2)c1  97.4 ± 3.9%
15. Nc1ncc(-c2ccc(C(F)(F)F)nc2)cc1-c1ccc(C(F)(F)F)nc1  98.8 ± 13%
16. CN1CCC(c2cc(-c3ccncc3)c(-c3ccc(F)cc3)[nH]2)CC1  101 ± 13%
17. c1ccc(Oc2ccc(-c3cc(N4CCNCC4)[nH]n3)cc2)cc1  106 ± 35%
18. c1ccc(Oc2ccc(-c3cncc(-c4ccc5[nH]ccc5c4)n3)cc2)cc1  109 ± 24%
19. O=[N+]([O-])c1cn2c(n1)OC[C@@H](OCc1ccc(OC(F)(F)F)cc1)C2  110 ± 13%
20. Cc1nc(-c2ccccn2)nc(NCCc2ccc(S(C)(=O)=O)cc2)c1Cl  131 ± 60%
